# Sampled rows, rich in hits. Any-hit rate of the full collection: about 4%.
# KKLEB cytotox: counter-screen for CF NF-kB inhibitors: cytotoxicity; hit rate 0.36% among 360,000; AID 602141; activity change (cytotoxicity), % at 5 µM; KKLEB CF airway cells viability, ATPlite luminescence, overnight; stronger effect = lower value; cells stimulated with P. aeruginosa culture filtrate;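 active = corrected activity change at or below -50% at 5 µM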
# HIF-2a block: inhibitors of HIF-2a | hit rate 0.72% among 360,000 | 786-0 RCC cells HIF-2a reporter, luciferase luminescence, overnight | inhibition, % at 18.8 µM;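 active = inhibition of the luminescence signal of 40% or more relative to plate controls, in a single-dose primary screen at 18.75 µM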
# TROY NFkB inh: blocks TROY-dependent signaling in reporter cells; hit rate 0.98% among 360,000; Q293 LMP1-TROYcd NF-kB luciferase reporter, 4 h; inhibition, % at 10 µM; AID 1347056;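 active = compounds whose plate-normalised and pattern-corrected inhibition of the luciferase reporter signal at the single screening dose is 50% or more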
# TWEAK Fn14 block: inhibitors of TWEAK-Fn14 interaction signaling | TWEAK-stimulated Fn14 reporter cells, luciferase luminescence, 8 h | inhibition, % at 10 µM | hit rate 2% among 360,000 | AID 1159606; in the data active = inhibition above about 50%
# Peg3 prom inh: reduces Peg3 promoter-driven luciferase expression in HeLa; HeLa PEG-Prom luciferase reporter, luminescence, overnight; inhibition, % at 20 µM; hit rate 1.7% among 360,000;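 active = inhibition of at least 50% at 20 µM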
# CF NFkB inh: inhibitors of cystic fibrosis induced NF-kB; KKLEB NF-kB-GFP reporter, PAF-induced, GFP fluorescence overnight; hit rate 0.86% among 360,000; inhibition, % at 5 µM;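 active = at least 50% inhibition at 5 µM, scaled per plate between neutral and stimulator controls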;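 note: PAF is a Pseudomonas aeruginosa culture filtrate used as stimulus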
# CF NFkB conf: confirmation of cystic fibrosis induced NF-kB inhibitors; shares compounds with CF NFkB inh; KKLEB CF airway cells, PAF-induced NF-kB-GFP fluorescence, overnight; inhibition, % at 5 µM; hit rate 64% among 1,300; AID 602472; in the data active = inhibition above about 40%;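 note: stimulus PAF is a Pseudomonas aeruginosa filtrate and not platelet activating factor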
# Mdm2-MdmX confirm: Mdm2/MdmX (human) interaction inhibition, confirmed | inhibition, % at 8 µM | SaOS-2 split-luciferase Mdm2/MdmX complementation, luminescence | shares compounds with HIF-2a block | hit rate 99% among 740;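 active = mean inhibition of the luminescence signal across two replicates at or above 26 percent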
# Target sequence (O15151 whole entry, looked up): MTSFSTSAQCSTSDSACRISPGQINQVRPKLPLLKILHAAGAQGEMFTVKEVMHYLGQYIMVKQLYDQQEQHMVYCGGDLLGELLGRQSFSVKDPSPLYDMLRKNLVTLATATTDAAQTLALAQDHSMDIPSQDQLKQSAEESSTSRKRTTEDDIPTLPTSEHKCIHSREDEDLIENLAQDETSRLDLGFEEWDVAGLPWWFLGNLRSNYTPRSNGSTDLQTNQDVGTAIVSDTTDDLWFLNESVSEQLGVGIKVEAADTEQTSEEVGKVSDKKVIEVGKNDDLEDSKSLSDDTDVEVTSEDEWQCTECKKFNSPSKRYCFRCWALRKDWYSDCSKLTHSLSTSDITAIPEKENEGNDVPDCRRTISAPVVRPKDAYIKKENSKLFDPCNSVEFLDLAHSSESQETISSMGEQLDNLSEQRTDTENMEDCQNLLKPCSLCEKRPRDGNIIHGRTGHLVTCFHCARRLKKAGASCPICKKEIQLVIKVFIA
# Target sequence (Q00987 whole entry, looked up): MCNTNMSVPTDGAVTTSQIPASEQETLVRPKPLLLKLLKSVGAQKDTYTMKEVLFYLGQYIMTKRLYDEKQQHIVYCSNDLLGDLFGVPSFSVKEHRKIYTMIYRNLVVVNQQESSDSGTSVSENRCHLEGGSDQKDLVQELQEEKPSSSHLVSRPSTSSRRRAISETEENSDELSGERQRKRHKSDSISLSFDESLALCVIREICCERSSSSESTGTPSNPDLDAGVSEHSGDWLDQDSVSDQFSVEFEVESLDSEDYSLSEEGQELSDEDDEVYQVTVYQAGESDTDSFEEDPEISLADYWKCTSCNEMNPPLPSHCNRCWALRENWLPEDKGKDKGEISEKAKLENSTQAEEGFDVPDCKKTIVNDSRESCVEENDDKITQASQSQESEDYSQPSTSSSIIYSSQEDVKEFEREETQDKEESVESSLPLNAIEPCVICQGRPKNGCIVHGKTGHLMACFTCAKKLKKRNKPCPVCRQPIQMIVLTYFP
# HIF-2a conf: HIF-2a inhibition, single concentration confirmation; shares compounds with HIF-2a block; 786-0 RCC cells, HIF-2a luciferase reporter luminescence, overnight; inhibition, % at 18.8 µM; hit rate 56% among 1,800; AID 651580;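 active = mean inhibition across four replicates of at least 40 percent at the single tested concentration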
# HIF-1a cs: counter-screen for HIF-2a inhibitors: HIF-1a inhibition in MiaPaCa-2 cells | inhibition, % at 18.8 µM | hit rate 72% among 1,800 | AID 651589 | shares compounds with HIF-2a block | MiaPaCa-2 HIF-1a luciferase reporter, desferoxamine, overnight;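 active = mean inhibition of the reporter signal across four replicates at the single tested dose of 50% or more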
# A number is an active result; n = inactive; x = no result given.
SMILES,KKLEB cytotox,HIF-2a block,TROY NFkB inh,TWEAK Fn14 block,Peg3 prom inh,CF NFkB inh,HIF-2a conf,HIF-1a cs,others
Cc1cccc(C)c1NS(=O)(=O)c1ccc(-c2cnc(C3CC3)o2)cc1,n,47.0,n,n,n,65.2,n,50.8,CF NFkB conf=73.1
CCCC(=O)NC(c1ccc(Cl)cc1Cl)c1ccc2cccnc2c1O (centres undefined),n,n,n,n,59,n,x,x,Mdm2-MdmX confirm=85
COc1ccc(C(=O)/C=C2\Sc3ccccc3N2C)cc1,n,n,n,n,n,n,x,x,
COc1ccccc1-c1cc(C(F)(F)F)nc(S(C)(=O)=O)n1,n,77.9,52.6,n,105.5,69.3,67.7,105.3,CF NFkB conf=40.2;Mdm2-MdmX confirm=102.0
CC1CC(C)(C)NC(=S)N1CCCC(=O)Nc1ccc(Cl)cc1 (centres undefined),n,n,n,n,n,n,x,x,
COc1cc(OC)cc(-c2cc3nc(C)c(CCC(=O)NCc4ccccc4)c(C)n3n2)c1,n,69,n,66,n,n,79,87,
O=C(O)c1cc(N/N=C/c2ccc(-c3ccccc3)cc2)ccc1Cl,n,n,n,n,n,n,x,x,
O=C(Nc1ccc(N2CCOCC2)cc1)c1cnccn1,n,53.5,60.1,80.9,59.5,n,71.2,n,
O=C(Nc1ccccc1)c1cc(C2CCCN(C(=O)C/C=C/c3ccccc3)C2)on1 (centres undefined),n,n,n,n,n,n,x,x,
Cc1cc(Sc2nnc(N)s2)c2ccccc2n1,n,41,n,90,n,89,n,n,CF NFkB conf=n
COc1ccc(N(C)C(=O)C2CCN(S(=O)(=O)c3cccc4nonc34)CC2)cc1,n,n,n,n,n,n,x,x,
CCCc1cc(-c2[nH]ncc2-c2ccc3c(c2)OCCCO3)c(O)cc1O,n,45.6,n,n,68.9,50.5,n,81.5,CF NFkB conf=68.2
CC(C)C(=O)NC(c1cccc([N+](=O)[O-])c1)c1ccc2cccnc2c1O (centres undefined),n,n,n,n,63,n,x,x,Mdm2-MdmX confirm=88
Cc1ccc(/C=N/Nc2cccc(C(=O)O)c2)s1,n,62.3,n,n,n,n,58.8,n,
O=[N+]([O-])c1ccc(O)c(-c2cc(C(F)(F)F)nc(-c3ccccc3)n2)c1,-65.0,n,n,74.7,79.1,72.1,x,x,Mdm2-MdmX confirm=102.5
CCOc1ccccc1C(=O)NCC(=O)NNC(=O)c1csc(N2CCOCC2)n1,n,n,n,n,n,n,x,x,
CCc1ccc(Nc2n[n+](-c3ccccc3)c(-c3c(Cl)cccc3Cl)s2)cc1,n,n,59,52,97,52,x,x,CF NFkB conf=88;Mdm2-MdmX confirm=101
Cn1nnnc1Sc1ncnc2scc(-c3ccccc3Cl)c12,n,65.4,n,51.5,105.6,56.2,n,90.7,CF NFkB conf=n
CCN1CCN(c2ccc(S(=O)(=O)N3CCCCC3)cc2NC(=O)/C=C/c2ccc(F)cc2)CC1,n,n,n,n,n,n,x,x,
O=C(c1nnsc1S(=O)c1ccc(Cl)cc1)N1CCOCC1 (centres undefined),n,n,51,86,101,84,x,x,CF NFkB conf=105;Mdm2-MdmX confirm=102
COc1ccc(-c2csc3ncnc(Sc4nnnn4C)c23)cc1,n,61.7,n,56.0,69.0,58.5,62.4,103.9,CF NFkB conf=54.2
CC(C)CNC(=O)c1coc(=O)c(Br)c1,n,70,n,n,74,74,n,52,CF NFkB conf=95
Cc1cc(Cl)c2oc(C(=O)N3CCN(C(=O)c4ccco4)CC3)c(C)c2c1,n,n,n,n,n,n,x,x,
COCCCNC(=O)CC1C[C@H](C(=O)N(C(C)C)C(C)C)[C@@]2(C)c3[nH]c4ccccc4c3CCN2C1=O (some centres undefined),n,n,n,n,n,n,x,x,
COc1ccccc1C=CC(=O)C=Cc1ccccc1OC,n,70,n,80,99,n,55,100,
SMILES,KKLEB cytotox,HIF-2a block,TROY NFkB inh,TWEAK Fn14 block,Peg3 prom inh,CF NFkB inh,HIF-2a conf,HIF-1a cs,others
CCOC(=O)C1CCCN(C(=O)c2[nH]c(C(F)(F)F)nc2-c2ccccc2)C1 (centres undefined),n,n,n,n,n,n,x,x,
Cc1[nH]n(-c2ccccc2)c(=O)c1/C=N/Nc1nncc(-c2ccccc2)n1,n,n,n,n,n,n,x,x,Mdm2-MdmX confirm=84.0
O=C(NCCC1=CCCCC1)c1coc(=O)c(Br)c1,n,65,n,92,81,85,n,64,CF NFkB conf=93
Cn1cc(/C=C/c2cc[n+](C)cc2)c2cc(F)ccc21,n,n,n,n,n,n,x,x,
N#Cc1sc2nccc(Nc3ccccc3)c2c1N,n,n,n,80,n,81,x,x,Mdm2-MdmX confirm=91
O=C(COC(=O)CCCOc1ccc(Cl)cc1Cl)NCc1ccccc1,n,64,n,n,n,n,63,54,
COc1cccc(CNC(=O)CSc2nc3ccc(C)cc3[nH]2)c1,n,n,n,n,n,n,x,x,
CC(OC(=O)c1ccc(S(C)(=O)=O)c([N+](=O)[O-])c1)C(=O)NC1C2CC3CC(C2)CC1C3 (centres undefined),n,92.9,n,101.6,95.0,95.0,87.5,100.0,
Cn1nnnc1Sc1ncnc2scc(-c3cccc(S(C)(=O)=O)c3)c12,n,63.4,n,60.9,100.1,52.1,n,65.7,CF NFkB conf=n
Cc1sc2nc(CN3CCCC3)nc(N3CCN(S(=O)(=O)c4cccc(F)c4)CC3)c2c1C,n,n,n,n,n,n,x,x,
Cc1cccc(CSC(Nc2ccc(F)cc2)=C(C#N)C#N)c1,n,n,n,64,62,n,x,x,Mdm2-MdmX confirm=94
CCC(=O)NC(c1cccc([N+](=O)[O-])c1)c1c(OC(C)=O)ccc2ccccc12 (centres undefined),n,n,n,n,n,n,x,x,
CNC[C@H]1Oc2ccc(NC(=O)Nc3ccccc3)cc2CC(=O)N([C@H](C)CO)C[C@H]1C,n,n,n,n,n,n,x,x,
CC(C)(C)C(=O)Cn1ncc(Br)c(Br)c1=O,n,94,53,79,97,78,93,105,CF NFkB conf=n
CCOC(=O)CC(S(=O)(=O)c1ccccc1)S(=O)(=O)c1ccccc1,-90,76,n,n,100,87,n,n,
CC(=O)c1ccc(-c2cnc3c(NC=O)cc(-c4ccc(C(=O)NC5CC5)cc4)cn23)cc1,n,38.6,n,n,62.8,56.0,n,94.2,CF NFkB conf=60.8
COCCNC(=O)CCC1CCN(Cc2cccc(Oc3ccccc3)c2)CC1,n,n,n,n,n,n,x,x,
CC(C)(C)c1ccccc1NC(=O)Nc1nc(C(N)c2ccccc2Cl)cs1 (centres undefined),n,n,n,n,n,n,x,x,
CC1(C)Cc2c(c(N3CCOCC3)nc3sc4c(=O)[nH]cnc4c23)CS1,n,n,n,n,n,n,x,x,

# High-throughput results from PubChem BioAssay.
